We go through 31 compounds from PubChem BioAssay (NCATS).

In experiment [1] the target is Glutathione peroxidase 1 (Homo sapiens) (UniProt P07203). Description: Primary qHTS Assay for Inhibitors of Recombinant Selenoprotein Glutathione Peroxidase 1 (GPX1) (AID 1845191). For activity, negative = inhibition: % is set by controls: 0 for no effect and ±100 for the full control effect. Note: nearly all actives have a fitted effect of over 65% in size. Note: potency is the fitted concentration of half-maximal effect. An outline of the steps: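 GR-coupled readout: NADPH consumption tracked by fluorescence, ex 340/em 450 nm, at t=0 and after 15 min at RT. Final mix 10 nM GPX1, 1 mM GSH, 0.5 mM CHP, 0.5 mM NADPH, 100 nM GR, 0.01% BSA, following 30 min enzyme–compound preincubation.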
Glutathione peroxidase 1 (Homo sapiens), sequence (P07203 whole entry, looked up): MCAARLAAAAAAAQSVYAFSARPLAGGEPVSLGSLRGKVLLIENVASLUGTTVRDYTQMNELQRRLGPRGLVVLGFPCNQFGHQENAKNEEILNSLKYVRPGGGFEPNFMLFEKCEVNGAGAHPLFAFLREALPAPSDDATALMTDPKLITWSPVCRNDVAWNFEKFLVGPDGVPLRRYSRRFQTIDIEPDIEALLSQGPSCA
On the technique in general: In qHTS, concentration-response curves come from the screen itself.

Experiment [2] addresses Phospholipid hydroperoxide glutathione peroxidase GPX4 (Homo sapiens) (UniProt P36969). In words: Primary qHTS Assay for Inhibitors of Recombinant Selenoprotein Glutathione Peroxidase 4 (GPX4) (AID 1845192). For activity change, negative = inhibition: series mostly up to about 50 µM; % is set by controls: 0 for no effect and ±100 for the full control effect. Note: nearly all actives have a fitted effect of over 65% in size. Note: potency is the fitted concentration of half-maximal effect. In a few lines: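 Steps: GPX4 plus compound, 30 min RT; add GR/GSH/NADPH master mix; start with cumene hydroperoxide; read 340/450 nm fluorescence at 0 and 15 min. Finals were 200 nM GPX4, 1 mM GSH, 0.5 mM CHP, 0.5 mM NADPH, 100 nM GR.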

Experiment [3] addresses Luciferin 4-monooxygenase (Photinus pyralis) (UniProt P08659). Description: Primary firefly luciferase (FLuc) qHTS assay for identification of artifact compounds. (AID 1845220).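 For activity change, negative = inhibition: series mostly up to about 54 µM; plate controls were DMSO vehicle for no effect and no enzyme for full effect.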 Note: nearly all actives have a fitted effect of over 60% in size. In a few lines:
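Enzymatic FLuc inhibition assay: compounds pre-exposed to luciferin/ATP (10 uM each) for 15 min, then purified P. pyralis enzyme at 10 nM added. Read-out: luminescence at 5 min.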

Experiment [4] in a line: Primary fluorescence-based thiol-reactive (MSTI) qHTS assay for identification of artifact compounds. (AID 1845221).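 For activity change, negative = thiol reactive: series mostly up to about 54 µM; thiol-reactive compounds lower the probe fluorescence signal.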 Note: nearly all actives have a fitted effect of over 65% in size. Note: potency is the fitted concentration of half-maximal effect. An outline of the steps:
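In PBS pH 7.4 with 2% DMSO, each compound met 4 uM MSTI for one hour at ambient temperature, shielded from light, before fluorescence detection.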

Experiment [5] relates to Nanoluciferase (engineered Oplophorus gracilirostris luciferase). In words: Primary Nanoluciferase (NLuc) qHTS assay for identification of artifact compounds. (AID 1845222).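 Note: NLuc secreted into diluted conditioned medium of S16 cells; series mostly up to about 54 µM; 0% = DMSO and -100% = no enzyme.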 In a few lines: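 S16 cell supernatant NLuc, 1:55; cpds qHTS; 15 min RT dark; Nano-Glo substrate 1:100, 5 min; luminescence; Hill fit of % inhibition.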

Unmarked numbers belong to inactive results. Inconclusive results are not listed. Calls of active or inactive are those of the source. Calls come from the whole dose curve; as a rule, active = well fitted curve in the direction sought with a large enough effect; inconclusive = small, poorly fitted or top-dose-only effect, or another doubt; inactive = no such curve, though single readings can be large; an effect the other way counts as inactive or inconclusive.

Phospholipid hydroperoxide glutathione peroxidase GPX4 (Homo sapiens), sequence (P36969 whole entry, looked up): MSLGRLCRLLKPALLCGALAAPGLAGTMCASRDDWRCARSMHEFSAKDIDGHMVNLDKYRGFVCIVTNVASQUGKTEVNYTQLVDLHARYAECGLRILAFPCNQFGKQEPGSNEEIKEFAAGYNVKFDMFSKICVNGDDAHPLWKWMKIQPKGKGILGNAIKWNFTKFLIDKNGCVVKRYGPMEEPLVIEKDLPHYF

For `CSCC[C@H](NC(=O)[C@H](Cc1ccc(OS(=O)(=O)O)cc1)NC(=O)[C@@H](N)CC(=O)O)C(=O)NCC(=O)N[C@@H](Cc1c[nH]c2ccccc12)C(=O)N[C@@H](CCSC)C(=O)N[C@@H](CC(=O)O)C(=O)N[C@@H](Cc1ccccc1)C(N)=O`, the Potency entry in experiment [1] was “inactive”. The Potency in experiment [2] is 15.8 µM (active).

Regarding `NCCCNCCCCNC(=O)C(O)NC(=O)CCCCCCN=C(N)N` (stereo not given), the Potency entry in experiment [1] and in experiment [2] was “inactive” each time.

Turning to `CC(C)(C)NC(=O)[C@H]1CC[C@H]2[C@@H]3CC=C4C=C(C(=O)O)CC[C@]4(C)[C@H]3CC[C@]12C`, the Potency result in experiment [1] and in experiment [2] was “inactive” each time.

As to `O=S(O)CNc1ccc(S(=O)(=O)c2ccc(NCS(=O)O)cc2)cc1`, the Potency entry in experiment [1] and in experiment [2] was “inactive” each time.

As to `C1CNCCN1`, the Potency entry in experiment [1] and in experiment [2] was “inactive” throughout.

For the compound `CCN(CC)CCOC(=O)c1ccc(N)cc1Cl`, the Potency entry in experiment [1] and in experiment [2] was “inactive” each time.

`Cc1[nH]cnc1C[C@H]1CCc2c(C)c3ccccc3n2C1=O`: the Potency entry in experiment [1] and in experiment [2] was “inactive” each time.

As to `CO/N=C(\C(=O)N[C@@H]1C(=O)N2C(C(=O)OCOC(=O)C(C)(C)C)=C(/C=C\c3scnc3C)CS[C@H]12)c1csc(N)n1`, the values for the Potency in experiment [1] and in experiment [2] were 4.53 µM (active) and 14.1 µM (active), respectively.

Consider `Nc1c(CC(=O)O)cccc1C(=O)c1ccccc1`, for which the Potency entry in experiment [1] and in experiment [2] was “inactive” throughout.

For the compound `CCCOc1ccc2nc(NC(=O)OC)sc2c1`, the Potency result in experiment [1] and in experiment [2] was “inactive” each time.

Regarding `CN(C)CCCn1cc(C2=C(c3c[nH]c4ccccc34)C(=O)NC2=O)c2ccccc21`, the Potency entry in experiment [1], in experiment [2] and in experiment [3] was “inactive” each time. Also, the Potency in experiment [4] was 0.423 µM (active).

For the compound `COc1ccc(Cl)c(Nc2ncnc3cc(OCC4CCN(C)CC4)c(OC)cc23)c1`, the Potency result in experiment [1], in experiment [2], in experiment [3] and in experiment [4] was “inactive” in each case.

Turning to `CCCCCCCCCCCCCCCCCC(=O)[O][Al]`, the activity, negative = inhibition in experiment [1] was -27.3% [at 4.49 µM]. In addition, the activity change, negative = inhibition in experiment [2] is -12.8% [at 4.52 µM].

As to `Cc1cc(F)c(C(=O)Nc2cccc(-c3nncn3C(C)C)n2)cc1-n1cnc(C2CC2)c1`, the Potency entry in experiment [1], in experiment [2], in experiment [3], in experiment [4] and in experiment [5] was “inactive” throughout.

Take `CN1CCN(c2ccc(-c3cccc(CN4CCOCC4)c3)cc2NC(=O)c2c[nH]c(=O)cc2C(F)(F)F)CC1`: the Potency result in experiment [1], in experiment [2], in experiment [3], in experiment [4] and in experiment [5] was “inactive” in each case.

Take `COc1ccc(CCNCC(O)COc2cccc(C)c2)cc1OC` (stereo not given): the Potency result in experiment [1] and in experiment [2] was “inactive” throughout.

Turning to `CCN1CCCC1CNC(=O)c1cc(S(=O)(=O)CC)ccc1OC` (stereo not given), the Potency entry in experiment [1] and in experiment [2] was “inactive” each time.

Regarding `C=CCC1=C[C@]2(OC)[C@H](C)[C@@H](c3ccc4c(c3)OCO4)O[C@]2(OC)CC1=O`, the Potency entry in experiment [1], in experiment [2], in experiment [3] and in experiment [4] was “inactive” each time.

For `COc1cc(C(N)=O)nc(-c2ccccn2)c1O`, the Potency result in experiment [1], in experiment [2], in experiment [3] and in experiment [5] was “inactive” each time. The Potency in experiment [4] was 23.8 µM (active).

On to `Cc1ccc(-c2ncccn2)c(C(=O)N2C[C@H](COc3ccc(F)cn3)CC[C@H]2C)c1`, for which the Potency result in experiment [1], in experiment [2], in experiment [3] and in experiment [4] was “inactive” each time.

As to `CON=C1C[C@]2(C[C@@H]3C[C@@H](C/C=C(\C)C[C@@H](C)/C=C/C=C4\CO[C@@H]5[C@H](O)C(C)=C[C@@H](C(=O)O3)[C@]45O)O2)O[C@H](/C(C)=C/C(C)C)[C@H]1C`, the Potency entry in experiment [1] and in experiment [2] was “inactive” each time.

`CCCCCCCC(=O)CC[C@@H]1[C@@H](C/C=C\CCCC(=O)OC(C)C)[C@@H](O)C[C@H]1O`: the Potency entry in experiment [1] and in experiment [2] was “inactive” in each case.

For `CC(C)(C)CC(=O)OCC(=O)[C@@]12OC(C)(C)O[C@@H]1C[C@H]1[C@@H]3CCC4=CC(=O)C=C[C@]4(C)[C@@]3(F)[C@@H](O)C[C@@]12C`, the Potency entry in experiment [1] and in experiment [2] was “inactive” each time.

Turning to `CCCCc1cc2c(=O)c(C(=O)OC)c[nH]c2cc1OCc1ccccc1`, the Potency result in experiment [1] and in experiment [2] was “inactive” in each case.

Consider `CC(=O)O[C@H]1CC(C)(C)CC2[C@]13CO[C@@]21CCC2[C@@]4(C)CC[C@H](O[C@@H]5OC[C@H](O[C@@H]6O[C@H](CO)[C@@H](O)[C@H](O)[C@H]6O[C@@H]6OC[C@@H](O)[C@H](O)[C@H]6O)[C@H](O)[C@H]5O[C@@H]5O[C@H](CO)[C@@H](O)[C@H](O)[C@H]5O)[C@@](C)(CO)C4CC[C@@]2(C)[C@]1(C)C[C@H]3O` (stereo not given in full), for which the Potency entry in experiment [1] and in experiment [2] was “inactive” throughout. Moreover, the outcome in experiment [3] is “inactive [at 11.6 µM]”. Besides, the activity change, negative = thiol reactive in experiment [4] was 28.4% [at 11.5 µM]. Also, in experiment [5], the activity, negative = inhibition was 2.37% [at 11.6 µM].

Turning to `CC1(S(=O)(=O)O)CC(=O)c2ccccc2C1=O` (stereo not given), the values for the Potency in experiment [1] and in experiment [2] were 2.02 µM (active) and 0.891 µM (active), respectively.

Take `CCCCCCCCCCCCCCCC(=O)O[C@@H]1CC(C)=C(/C=C/C(C)=C/C=C/C(C)=C/C=C/C=C(C)/C=C/C=C(C)/C=C/C2=C(C)C[C@@H](OC(=O)CCCCCCCCCCCCCCC)CC2(C)C)C(C)(C)C1`: in experiment [1], the Potency result is “inactive”. The Potency in experiment [2] is 1.26 µM (active).

Regarding `C=C1CC2C3CCC4=CC(=O)C=C[C@]4(C)[C@@]3(F)[C@@H](O)C[C@]2(C)[C@@]1(O)C(=O)COC(C)=O` (stereo not given in full), the Potency entry in experiment [1] and in experiment [2] was “inactive” throughout.

Regarding `Cc1cc(NC(=O)c2cccc(NC(=O)/C=C/CN(C)C)c2)ccc1Nc1nccc(-c2cccnc2)n1`, the Potency result in experiment [1], in experiment [2], in experiment [3] and in experiment [4] was “inactive” each time.

In the case of `Cc1nnc(C[C@@H]2C=C(c3ccc(Cl)cc3)c3ccccc3-n3c(C)nnc32)o1`, the Potency entry in experiment [1], in experiment [2], in experiment [3], in experiment [4] and in experiment [5] was “inactive” each time.

For `C[C@@H]1O[C@@H](O[C@H]2CC[C@@]3(C)C(CC[C@]4(C)C3CC=C3[C@@H]5CC(C)(C)CC[C@]5(C(=O)O[C@@H]5O[C@H](CO)[C@@H](O)[C@H](O)[C@H]5O)CC[C@]34C)[C@]2(C)CO)[C@H](O)[C@H](O[C@@H]2O[C@H](CO)[C@@H](O)[C@H](O)[C@H]2O)[C@H]1O` (stereo not given in full), the Potency result in experiment [1] and in experiment [2] was “inactive” each time. Moreover, the outcome in experiment [3] is “inactive [at 11.6 µM]”. In addition, the activity change, negative = thiol reactive in experiment [4] is 278% [at 11.5 µM]. Further, the activity, negative = inhibition in experiment [5] is 2.95% [at 11.6 µM].
